Inconclusive results are not listed. Unmarked numbers belong to inactive results. Active and inactive are the calls of the source. Calls come from the whole dose curve; as a rule, active = well fitted inhibition curve with a large enough effect; inconclusive = small, poorly fitted or top-dose-only effect; inactive = no such curve, though single readings can be large or run the other way.
experiment: Primary qHTS for small molecule stabilizers of the endoplasmic reticulum resident proteome: Secreted ER Calcium Modulated Protein (SERCaMP) assay (AID 1508630); settings: SH-SY5Y GLuc-SERCaMP (Gaussia luciferase released on ER calcium loss) secretion, thapsigargin, luminescence; series mostly up to 38.4 µM; activity change, negative = inhibition: at the top concentration
Source text: Assay Provider: Brandon K. Harvey Ph.D.
National Institute on Drug Abuse, National Institutes of Health, Baltimore, MD
Endoplasmic reticulum (ER) dysregulation is associated with human pathologies including neurodegenerative, cardiovascular, muscular, and diabetic conditions. Maintenance of ER calcium is critical for functions of the ER and its depletion can lead to loss of ER resident proteins, in a process termed exodosis. Therapeutic compounds capable of attenuating the redistribution of ER proteins under pathological conditions may slow or stop disease progression. To identify such compounds, we performed a quantitative high-throughput screen (qHTS) using the SERCaMP assay, which monitors secretion of ER resident proteins triggered by calcium depletion.
SERCaMP was initially developed as a reporter of ER calcium homeostasis using a Gaussia luciferase with a modified signal peptide and carboxy-terminus (GLuc-SERCaMP), modifications that confer secretion of the reporter in response to ER calcium depletion (Henderson et al., 2014). The assay was used to screen 9,501 compounds, including a collection of drugs approved by the FDA (US), EMA (EU), NHI (Japan), and HC (Canada) regulatory agencies (Huang et al., 2011). Since the SERCaMP reporter reflects the exodosis phenomenon (Trychta et al., 2018a), compounds identified in the screen have the potential to prevent exodosis by different mechanisms such as stabilizing ER calcium or augmenting ERS retrieval.
1. Henderson, M.J., Wires, E.S., Trychta, K.A., Richie, C.T., and Harvey, B.K. (2014). SERCaMP: a carboxy-terminal protein modification that enables monitoring of ER calcium homeostasis. Mol Biol Cell 25, 2828-2839.
2. Huang, R., Southall, N., Wang, Y., Yasgar, A., Shinn, P., Jadhav, A., Nguyen, D.T., and Austin, C.P. (2011). The NCGC pharmaceutical collection: a comprehensive resource of clinically approved drugs enabling repurposing and chemical genomics. Sci Transl Med 3, 80ps16.
3. Trychta, K.A., Back, S., Henderson, M.J., and Harvey, B.K. (2018a). KDEL Receptors Are Differentially Regulated to Maintain the ER Proteome under Calcium Deficiency. Cell Rep 25, 1829-1840 e1826.
SEQUENCE No. (1, 2, 3, etc.); […] (e.g., Cells, Incubation, Reagent, etc.); VALUE and DESCRIPTION.
1; Reagent; 5 uL; 1000 SH-SY5Y cells per wells
3; Compound; 23 nL; Control inhibitor / compound library
5; Reagent; 100 nM; Thapsigargin
7; Reagent; 1 uL; 0.5x coelenterazine
8; Detection; Luminescence; ViewLux imaging system
NOTES (numbers refer to sequence above)
1; SH-SY5Y human neuroblastoma cells stably expressing GLuc-SERCaMP (SH-SY5Y-GLuc-ASARTDL) cells were seeded in 1,536 well white tissue culture treated plates (Corning, Cat# 7464) in DMEM-high glucose-sodium pyruvate (ThermoFisher Scientific, Cat #10569) supplemented with 10% bovine growth serum (Hyclone), 10 U/ml penicillin (Gibco), 10 ug/ml streptomycin (Gibco), and 20 mM HEPES.
2; Assay plates were incubated for 5 hour at 37C in a humidified incubator containing 5% CO2.
3; qHTS libraries (23 nl, final concentrations of 1.53 uM, 7.67 uM, 38.3 uM) or controls (neutral control: DMSO, positive control: dantrolene) were added using a Kalypsis pin-tool Robotic System equipped with 1536 pinheads.
4; Cells were then incubated for 16 hours at 37C, 5% CO2.
5; Thapsigargin was added at 100 nM to deplete ER calcium stores.
6; Cells were incubated for 4 hour (37 °C, 5% CO2)
7; Gaussia luciferase in the medium was measured by adding 1 ul of 0.5x coelenterazine (final concentration 0.07x) prepared in Gaussia Luciferase Glow Assay Buffer (Pierce), without addition of the Cell Lysis Buffer Reagent.
8; Luminescence was measured using a ViewLux […] CCD imaging system (Perkin Elmer) equipped with clear filters. […] The same controls were also used for the calculation of the Z' factor, a measure of assay quality control, as previously described (Zhang et al., 1999). […]
% is set by controls: 0 for no effect and ±100 for the full control effect.

Going from `O=C1c2c(O)cc(O)cc2O[C@H](c2cc(O)c(O)c(O)c2)[C@H]1O` to `OC[C@H]1O[C@@H](Oc2cc(O)cc(C=Cc3ccc(O)cc3)c2)[C@H](O)[C@@H](O)[C@H]1O`, the “activity change, negative = inhibition” value rises from 27.4% to 82.2%.

Compared with `Nc1ncnc2ccccc12`, `c1ccc2c(-c3cnn4cc(-c5ccc(N6CCNCC6)cc5)cnc34)ccnc2c1` is higher in “activity change, negative = inhibition” value: 0% for the first, 38.2% for the second.

First: O=c1cc(CN2CCOCC2)occ1OCCCCCSc1ccnc2cc(C(F)(F)F)ccc12
Second: O=C(NCCN1CCOCC1)c1ccc(Cl)cc1
The “activity change, negative = inhibition” value of the first is higher: 0% for the first, -4.65% for the second.

Compared with `CCc1ccc(OCc2ccccc2C(=O)Nc2ccc3nc(C)cc(N)c3c2)cc1`, `CCC(=O)NC[C@H](Cc1ccc(OCCc2nc(-c3ccccc3)oc2C)cc1)NC(C)=CC(=O)c1ccc(C(F)(F)F)cc1` is lower in “activity change, negative = inhibition” value: 264% for the first, 0% for the second.

Going from `Nc1ncnc2c1nc(Cl)n2[C@@H]1O[C@H](CO)[C@@H](O)[C@@H]1O` to `OC[C@H]1O[C@@H](n2cnc3c2NC=NC[C@@H]3O)C[C@H]1O`, the “activity change, negative = inhibition” value rises from -1.57% to 5.21%.

Going from `COCCOC(=O)C1=C(C)NC2=C(C(=O)CC(c3ccccc3OC)C2)C1c1cccc(O)c1` (stereo not given) to `CN(C)Cc1cccc(N=C(c2ccccc2)c2c(O)[nH]c3cc(C(=O)N(C)C)ccc23)c1`, the “activity change, negative = inhibition” value rises from 0% to 6.78%.

Going from `COc1cc(Nc2ncc(F)c(Nc3ccc4c(n3)NC(=O)C(C)(C)O4)n2)cc(OC)c1OC` to `COc1ncc(-c2ccc3nccc(-c4ccnnc4)c3c2)cc1NS(=O)(=O)c1ccc(F)cc1F`, the “activity change, negative = inhibition” value rises from -0.513% to 220%.

Going from `Cc1nc(N)sc1-c1ccnc(Nc2ccc(N3CCOCC3)cc2)n1` to `NC(=O)c1cccc(-c2cc(Nc3ccc(OC(F)(F)F)cc3)ncn2)c1`, the “activity change, negative = inhibition” value falls from 15.9% to -8.15%.

`CNC(=O)c1ccccc1Sc1ccc2c(C=Cc3ccccn3)n[nH]c2c1` and `O=C(O)c1ccc(-c2cc3cccnc3c(-c3ccc4nonc4c3)n2)cc1` are the same in “activity change, negative = inhibition” value: 0% for the first, 0% for the second.

Going from `O=C(Nc1c(Cl)cncc1Cl)c1ccc(OC(F)F)c(OCC2CC2)c1` to `CC(C)(C)COc1ccc(-n2cc(C(=O)O)cn2)cc1C#N`, the “activity change, negative = inhibition” value falls from 343% to 51.7%.

First: CC(C)(C)C(=O)Oc1ccc2c(c1)nc(NC(=O)c1cccc([N+](=O)[O-])c1)n2CCCO
Second: COc1ccc(-c2coc3cc(O)ccc3c2=O)cc1
The “activity change, negative = inhibition” value of the first is lower: -59.1% for the first, 89.6% for the second.

Going from `COC1CCC(N(C(=O)C2CCC(C)CC2)c2cc(C3=CCCCC3)sc2C(=O)O)CC1` (stereo not given) to `CC(C)(C)OC(=O)N[C@H]1CCCCCC=C[C@@H]2C[C@@]2(C(=O)NS(=O)(=O)C2CC2)NC(=O)[C@@H]2C[C@@H](OC(=O)N3Cc4cccc(F)c4C3)CN2C1=O`, the “activity change, negative = inhibition” value rises from 0% to 30.6%.

Going from `CCCNC(=O)NS(=O)(=O)c1ccc(Cl)cc1` to `NC(=O)[C@@H](CCC(F)(F)F)N(Cc1ccc(-c2ncon2)cc1F)S(=O)(=O)c1ccc(Cl)cc1`, the “activity change, negative = inhibition” value rises from -36.1% to 0%.

First: COC(=O)N[C@H](C(=O)N1CCC[C@@H]1c1ncc(-c2ccc(-c3ccc(-c4cnc([C@@H]5CCCN5C(=O)[C@@H](NC(=O)OC)C(C)C)[nH]4)cc3)cc2)[nH]1)C(C)C
Second: Cc1ccc(Nc2cc(-c3cccc(N4C(=O)c5ccccc5C4=O)c3)ncn2)cc1NS(C)(=O)=O
The “activity change, negative = inhibition” value of the first is higher: 3.52% for the first, 0% for the second.

First: N#CC1(c2ccc(NC(=O)c3cccnc3NCc3ccncc3)cc2)CCCC1
Second: O=C(NCc1ccncc1)C12C[C@H]3C[C@@H](C1)CC(c1ccc(Cl)cc1)(C3)C2
The “activity change, negative = inhibition” value of the first is higher: 22.3% for the first, 0% for the second.

Compared with `Oc1ccc(C2=Cc3ccc(O)cc3OC2)cc1`, `CC(=Cc1ccccc1)C=C1SC(=S)N(CC(=O)O)C1=O` is higher in “activity change, negative = inhibition” value: 106% for the first, 183% for the second.

For `CC(=O)O[C@]1(C(C)=O)CC[C@@H]2[C@@H]3C[C@H](C)C4=CC(=O)CC[C@]4(C)[C@H]3CC[C@@]21C`, the “activity change, negative = inhibition” value was 12%.

For `CCN(CC)CCNC(=O)c1ccc(N)cc1`, the Potency was “inactive”.
With `CCOC(=O)C1=C(N)Oc2ccc(Br)cc2C1C(C#N)C(=O)OCC` (stereo not given) the Potency was “inactive”.
In the case of `C[N+](C)(C)CCCCCC[N+](C)(C)C`, the Potency is reported as “inactive”.
For `O=c1cc(-c2ccc(O)cc2)oc2cc(O)cc(O)c12`, the Potency was “inactive”.
For `O=C(O)c1cc(-c2ccccc2)nc2ccccc12`, the Potency was “inactive”.
In the case of `COc1ccccc1N1CCN(CCCNc2cc(=O)n(C)c(=O)n2C)CC1`, the Potency is reported as “inactive”.

With `COc1cc2ncnc(Nc3ccc(F)c(Cl)c3)c2cc1OCCCN1CCOCC1` the “activity change, negative = inhibition” value was 344% [at 76.3 µM].

Reference: PubChem BioAssay (NCATS)
